Only some compounds are listed: those with a hit (about 3.1% of all), similar ones and a draw of the others.
p53null 39C tox – qHTS Screen for Compounds that Selectively Target Cancer Cells with p53 Mutations: Cytotoxicity of p53 Null Cells at the Nonpermissive Temperature. H1299 p53-null (neo) cells, 39C, ATPlite viability, 24 h. Potency, µM (doses to about 46.1 µM), for the others: top-dose activity, negative = cell killing, most hits filed as cytotoxic. AID 904, 2007. hit rate 0.97% among 55,000;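 note: potency is the fitted concentration of half-maximal effect; 0% = DMSO only and -100% = full killing by 100 µM tamoxifen; nearly all actives have a fitted effect of over 50% in size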
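Luminescent ATP signal reported cell survival after H1299 lines (neo, p53 null; or p53 A138V) received up to 46 uM compound and 24 hr incubation at 39C.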
p53null 32C kill – qHTS Screen for Compounds that Selectively Target Cancer Cells with p53 Mutations: Cytotoxicity of p53 Null Cells at the Permissive Temperature | H1299-neo p53 null cells, ATP luminescence, 24 h, 32C | Potency, µM (series often up to 46.1 µM), without a hit: at the highest dose activity change, negative = cytotoxicity, hits mostly cytotoxic | hit rate 0.62% among 55,000 | AID 903, 2007;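 note: potency is the fitted concentration of half-maximal effect; 0% = DMSO only and -100% = full killing by 100 µM tamoxifen; nearly all actives have a fitted effect of over 55% in size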
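Cytotoxicity: H1299-neo (no p53), 32C, 24 h treatment. Concentrations up to 46 uM. Readout cellular ATP, luminescence. Normalization to DMSO basal and tamoxifen 100 uM maximal kill.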
pS6 MEF inh – Acumen qHTS Assay for Inhibitors of the mTORC1 Signaling Pathway in MEF (Tsc2-/-, p53-/-) Cells: Sytravon | AID 493208, 2011 | Tsc2-/- p53-/- MEF, phospho-rpS6 immunofluorescence/PI, 24 h | Potency, µM (titrated, usually from 38.3 µM), for the others: top-dose activity change, negative = inhibition, usual class: inhibitors | hit rate 0.78% among 44,000;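 note: potency is the fitted concentration of half-maximal effect; plate controls were DMSO for no effect and rapamycin for full effect; nearly all actives have a fitted effect of over 50% in size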
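Cell-based qHTS: Tsc2-/- p53-/- MEF, 24 h cpd, 37 °C; fix/perm, anti-phospho-S6 Alexa-488 + PI; Acumen 488 nm scan; pS6/PI ratio, % positive cells; rapamycin 7.5 nM = inhibition ref; PI count = viability.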
S16 F2sN tox – Cell viability qHTS assay in S16 Pmp22-F2sN cells; Potency, µM (series often up to 57.5 µM), for the others: at the top dose activity change, negative = cytotoxicity, hits mostly cytotoxic; hit rate 0.48% among 43,000; AID 1508642, 2021; S16 Pmp22-F2sN Schwann cells viability, CellTiter-Glo, 24 h; note: potency is the fitted concentration of half-maximal effect; % is set by controls: 0 for no effect and ±100 for the full control effect; nearly all actives have a fitted effect of over 65% in size
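S16 Schwann cells carrying the Pmp22-F2sN reporter, seeded in 1536-well format, were exposed to library compounds for 24 h at 37C. Viability was read as CellTiter-Glo luminescence after 15 min at room temperature.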
SKOV3 invasion – Primary qHTS assay for Inhibitors of ovarian cancer metastasis using an organotypic tumor microenvironment (TME) model; SKOV3ip1-GFP adhesion/invasion on 3D omental model, fluorescence; Potency, µM (series often up to 45.8 µM), for inactives: at the highest dose activity change, negative = inhibition, usual class: inhibitors; hit rate 0.1% among 46,000;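 note: potency is the fitted concentration of half-maximal effect; plate controls were DMSO wells for no effect and tomatine positive control wells for full effect; nearly all actives have a fitted effect of over 65% in size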
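qHTS, 4-pt dose (0.36-46 umol/L); SKOV3ip1-GFP, 1,200 cells/well, no FBS; primary omental fibroblast/mesothelial co-culture 48 h pre-grown; 2 h RT + 16 h 37 C; PBS wash, 4% PFA; GFP count 488/509 nm.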
PMP22 txn prim – Cell-based coincidence reporter assay to measure PMP22 gene transcription in S16 Pmp22-F2sN cells - Primary screen. hit rate 2% among 43,000. AID 1508649, 2021. S16 Pmp22-F2sN Schwann cells (luciferase reporters placed in the Pmp22 gene), FLuc/NLuc coincidence luminescence, 24 h. Potency, µM (doses to about 57.5 µM), inactives show at the top dose activity change, negative = inhibition, actives largely listed as inhibitors; active = clear falling dose curves in both reporters; inconclusive = both reporters move, but less clearly or upward; inactive = either reporter flat; the % is the NLuc reporter signal; note: potency is the fitted concentration of half-maximal effect; % is set by controls: 0 for no effect and ±100 for the full control effect
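Rat S16 Pmp22-F2sN cells, 500-1,000/well in phenol red-free DMEM + 10% FBS, compound-treated 24 h (37C, 5% CO2). Luminescence: FLuc read, Stop&Glo added, NLuc read.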
NLuc saturating – Biochemical NLuc saturation counterscreen for small molecule modulators of PMP22 gene expression - Nano-Glo assay | shares compounds with PMP22 txn prim | Secreted NLuc enzyme (filtered S16 cell medium), Nano-Glo luminescence | Potency, µM (titrated, usually from 57.5 µM), for inactives: at the highest dose activity change, negative = inhibition, hits mostly inhibitors | hit rate 4% among 690 | AID 1508638, 2021; note: potency is the fitted concentration of half-maximal effect; % is set by controls: 0 for no effect and ±100 for the full control effect
NLuc Km ctr – Biochemical coelenterazine-based NLuc counterscreen for small molecule modulators of PMP22 gene expression - Km assay. hit rate 5% among 690. secreted NLuc enzyme, coelenterazine luminescence, Km conditions. Potency, µM (highest dose often 57.5 µM), for inactives: at the highest dose activity change, negative = inhibition, usual class: inhibitors. shares compounds with PMP22 txn prim; note: potency is the fitted concentration of half-maximal effect; % is set by controls: 0 for no effect and ±100 for the full control effect
FLuc ctr PMP22 – Biochemical FLuc counterscreen for small molecule modulators of PMP22 gene expression | shares compounds with PMP22 txn prim | purified P. pyralis FLuc, luminescence, 10 min | Potency, µM (top dose mostly 57.5 µM), for inactives: at the top dose activity, negative = inhibition, hits mostly inhibitors | 690 tested, under 10 active; note: % of control where 0% means no effect
Target sequence (P08659 whole entry, looked up): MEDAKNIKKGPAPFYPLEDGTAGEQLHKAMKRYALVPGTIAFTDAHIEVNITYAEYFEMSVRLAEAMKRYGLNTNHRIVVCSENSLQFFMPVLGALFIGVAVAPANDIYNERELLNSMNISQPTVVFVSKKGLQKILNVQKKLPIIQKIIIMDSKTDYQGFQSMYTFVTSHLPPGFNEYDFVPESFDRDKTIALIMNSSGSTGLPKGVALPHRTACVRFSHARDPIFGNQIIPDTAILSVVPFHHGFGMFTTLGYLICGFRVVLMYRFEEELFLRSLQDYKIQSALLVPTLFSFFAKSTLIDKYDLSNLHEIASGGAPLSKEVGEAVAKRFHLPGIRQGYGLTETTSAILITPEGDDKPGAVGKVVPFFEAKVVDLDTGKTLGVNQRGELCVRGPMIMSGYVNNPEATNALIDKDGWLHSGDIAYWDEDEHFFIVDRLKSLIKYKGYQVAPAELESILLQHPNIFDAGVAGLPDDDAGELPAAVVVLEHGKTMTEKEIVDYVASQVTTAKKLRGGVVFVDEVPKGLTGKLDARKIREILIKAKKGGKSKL
S16 viab conf – Cell viability qHTS assay in S16 Pmp22-F2sN cells - Confirmatory screen | shares compounds with PMP22 txn prim | S16 Schwann cells viability, CellTiter-Glo ATP luminescence, 24 h | Potency, µM (series often up to 57.5 µM), inactives show top-dose activity change, negative = viability loss, usual class: cytotoxic | hit rate 7% among 690 | AID 1508641, 2021; note: potency is the fitted concentration of half-maximal effect; % is set by controls: 0 for no effect and ±100 for the full control effect
PMP22 txn cnf – Cell-based coincidence reporter assay to measure PMP22 gene transcription in S16 Pmp22-F2sN cells - Confirmatory screen; Potency, µM (series often up to 57.5 µM), for inactives: at the highest dose activity change, negative = inhibition, most hits filed as inhibitors; shares compounds with PMP22 txn prim; S16 Schwann cells Pmp22-F2sN, dual luciferase, 24 h; AID 1508646, 2021; hit rate 22% among 690; active = clear falling dose curves in both reporters; inconclusive = both reporters move, but less clearly or upward; inactive = either reporter flat; the % is the FLuc reporter signal; note: potency is the fitted concentration of half-maximal effect
* hit, by the source's call; i = inactive; ? = inconclusive; . = no result shown. Unless noted, calls come from the whole dose curve; as a rule, active = well fitted curve in the direction sought with a large enough effect; inconclusive = small, poorly fitted or top-dose-only effect, or another doubt; inactive = no such curve, though single readings can be large; an effect the other way counts as inactive or inconclusive.

SMILES | p53null 39C tox | p53null 32C kill | pS6 MEF inh | S16 F2sN tox | SKOV3 invasion | PMP22 txn prim | others
CCOc1ccc(S(=O)(=O)NCCc2sc3nc(-c4ccc(C)cc4)nn3c2C)cc1 | 21% | 46% | -1% | 20µM* | 8% | ?
Cc1ccc(-n2c(/C=C\c3ccc(F)c(F)c3)nc3ccccc3c2=O)c(C)c1 | 26% | 4% | 6% | ? | -1% | 8.9µM* | NLuc saturating=-3%;NLuc Km ctr=-3%;FLuc ctr PMP22=2%;S16 viab conf=-6%;PMP22 txn cnf=?
COc1ccc(CNC(=O)Cn2c(SCC(=O)Nc3ccc(C)c(C)c3)nc3ccccc32)cc1 | ? | ? | 16µM* | -29% | ? | ?
CO[C@H]1CCC(O[C@H]2C[C@H]([C@]3(C)CC[C@]4(C[C@H](O)[C@@H](C)[C@@H]([C@@H](C)C=C(C)C(=O)[C@H](C)C[C@H](C)C(=O)O)O4)O3)O[C@]3(O[C@@H]([C@H]4O[C@@](O)(CO)[C@H](C)C[C@H]4C)C[C@H]3C)[C@H]2C)O[C@H]1C (some centres not stated) | . | . | . | . | -19% | .
CCOc1ccc(NC(=O)CSc2oc(-c3ccccc3)nc2S(=O)(=O)c2ccc(Cl)cc2)cc1 | 10µM* | ? | ? | 6% | -1% | 10µM* | NLuc saturating=?;NLuc Km ctr=?;FLuc ctr PMP22=3%;S16 viab conf=?;PMP22 txn cnf=19µM*
COc1cccc2c1[C@]13CCN(CC4CC4)[C@H](C2)[C@]1(OC)CCC(=O)C3 | . | . | . | . | 0% | .
COc1ccc2c(c1)CN(C)CC2c1ccc(Cl)c(Cl)c1 (configuration not stated) | . | . | . | . | -5% | .
CN1[C@H]2CC(O)C[C@H]1[C@H]1O[C@H]12 (some centres not stated) | . | . | . | . | -25% | .
COC(=O)C1CN(C#N)N(c2ccc(Cl)cc2)C12c1ccccc1-c1ccccc12 (configuration not stated) | ? | 8.9µM* | . | . | . | .
Cc1oc(-c2ccc(Cl)cc2)nc1CN1CCC(C(=O)NCCCN2CCN(c3cccc(Cl)c3)CC2)CC1 | 25µM* | -5% | ? | ? | -4% | 13µM* | NLuc saturating=?;NLuc Km ctr=?;FLuc ctr PMP22=-9%;S16 viab conf=17µM*;PMP22 txn cnf=10µM*
c1ccc2c(CN3CCNCC3)cccc2c1 | . | . | . | . | -4% | .
O=C(c1ccccc1)c1ccc2nc(N3CCN(c4ccc(F)cc4)CC3)c3nncn3c2c1 | -20% | 5% | 4.1µM* | 16% | 7% | ?
COc1ccc2nc(NC(=O)c3nc(S(=O)(=O)Cc4cccc(C)c4)ncc3Cl)sc2c1 | ? | -27% | 6.6µM* | 10µM* | ? | 6.2µM*
Cc1ccccc1-n1c(Cn2ncc3c(N)ncnc32)nc2cccc(C)c2c1=O | . | . | . | . | -9% | .
CC(C)(C)c1ccc(C(=O)Nc2ccc3nc(SCC(=O)N4CCCC4)sc3c2)cc1 | ? | 20µM* | -26% | ? | i | ?
COc1ccc(N2CCN(C(=O)C3CCCN(S(=O)(=O)c4ccc5c(c4)CCCN5C(C)=O)C3)CC2)cc1 (configuration not stated) | -11% | 2% | 7.4µM* | ? | i | 14µM*
C[C@](O)(COc1ccc(C#N)cc1)C(=O)Nc1ccc(C#N)c(C(F)(F)F)c1 | . | . | . | . | -8% | .
COC(=O)[C@@H]1[C@@H](C(=O)OC)C2(c3ccccc3-c3ccccc32)N(c2ccc(Cl)cc2)N1C#N | ? | 22µM* | . | . | . | .
CCCCOc1ccc(CN2C(=O)C(=O)c3cc(C)ccc32)cc1OC | 20µM* | 28% | ? | ? | 16% | 8.8µM* | NLuc saturating=-16%;NLuc Km ctr=-1%;FLuc ctr PMP22=-2%;S16 viab conf=-7%;PMP22 txn cnf=?
O=C(NCC1CCOCC1)c1cnc(Nc2ccc(Cl)cc2Cl)nc1C(F)(F)F | . | . | . | . | 21% | .
O=C(Nc1nc2ccccc2s1)c1cccn(Cc2ccccc2)c1=O | 8% | ? | -2% | 14% | i | -17%
C[C@@]12OC(=O)[C@]1([C@@H](O)[C@@H]1C=CCCC1)NC(=O)[C@H]2CCCl | . | . | . | . | -23% | .
O=c1[nH]c2ccc(Cl)cc2c(N[C@@H]2CN3CCC2CC3)c1-c1nc2ccccc2[nH]1 | . | . | . | . | 39% | .
CCCOc1ccc(C2SCC(=O)Nc3c2c(C)nn3-c2cccc(C)c2)cc1OC (configuration not stated) | 25µM* | -3% | 0% | -19% | i | ?
CCOC(=O)c1c(C(C#N)=CN)c2ccc(Cl)c(Cl)c2n1C | . | . | . | . | -22% | .
C[C@@H]1[C@@H](CC(C[C@H]2O[C@@H]3O[C@]4(C)CC[C@@H]5[C@H](C)CC[C@@H]([C@H]2C)[C@@]35OO4)C[S+](=O)([O-])c2ccc(COC(=O)N(C)C)cc2)O[C@@H]2O[C@]3(C)CC[C@H]4[C@H](C)CC[C@@H]1[C@@]24OO3 (some centres not stated) | . | . | . | . | -5% | .
Cc1ccc(Cl)cc1Nc1nn2c(=O)c3ccc(C(=O)NCc4cccs4)cc3nc2s1 | 29% | ? | -1% | 25µM* | -7% | 8.4µM* | NLuc saturating=-8%;NLuc Km ctr=-3%;FLuc ctr PMP22=0%;S16 viab conf=27µM*;PMP22 txn cnf=?
Cc1c(CCNS(=O)(=O)c2ccccc2)sc2nc(-c3ccc(Cl)cc3)nn12 | ? | 23% | -12% | ? | ? | ?
